Assay results: the supplement of paper PMC11732987, “Enantioselective OTUD7B fragment discovery through chemoproteomics screening and high-throughput optimisation” (Communications Chemistry, 2025)

Experiments:
Assay in all cases: log2 ratio of Biotin-Ahx-Ub-VS probe labelling (fragment/DMSO); higher = less target engagement (more negative = stronger competition), active = hit call of the paper (q ≤ 0.05, log2 ratio ≤ -1)
Settings in all cases: compound concentration: 200 uM; treatment time: 3 h
ALG13 = biological target: T1, ALG13 (UniProt Q9NP73)
T1 sequence (whole entry): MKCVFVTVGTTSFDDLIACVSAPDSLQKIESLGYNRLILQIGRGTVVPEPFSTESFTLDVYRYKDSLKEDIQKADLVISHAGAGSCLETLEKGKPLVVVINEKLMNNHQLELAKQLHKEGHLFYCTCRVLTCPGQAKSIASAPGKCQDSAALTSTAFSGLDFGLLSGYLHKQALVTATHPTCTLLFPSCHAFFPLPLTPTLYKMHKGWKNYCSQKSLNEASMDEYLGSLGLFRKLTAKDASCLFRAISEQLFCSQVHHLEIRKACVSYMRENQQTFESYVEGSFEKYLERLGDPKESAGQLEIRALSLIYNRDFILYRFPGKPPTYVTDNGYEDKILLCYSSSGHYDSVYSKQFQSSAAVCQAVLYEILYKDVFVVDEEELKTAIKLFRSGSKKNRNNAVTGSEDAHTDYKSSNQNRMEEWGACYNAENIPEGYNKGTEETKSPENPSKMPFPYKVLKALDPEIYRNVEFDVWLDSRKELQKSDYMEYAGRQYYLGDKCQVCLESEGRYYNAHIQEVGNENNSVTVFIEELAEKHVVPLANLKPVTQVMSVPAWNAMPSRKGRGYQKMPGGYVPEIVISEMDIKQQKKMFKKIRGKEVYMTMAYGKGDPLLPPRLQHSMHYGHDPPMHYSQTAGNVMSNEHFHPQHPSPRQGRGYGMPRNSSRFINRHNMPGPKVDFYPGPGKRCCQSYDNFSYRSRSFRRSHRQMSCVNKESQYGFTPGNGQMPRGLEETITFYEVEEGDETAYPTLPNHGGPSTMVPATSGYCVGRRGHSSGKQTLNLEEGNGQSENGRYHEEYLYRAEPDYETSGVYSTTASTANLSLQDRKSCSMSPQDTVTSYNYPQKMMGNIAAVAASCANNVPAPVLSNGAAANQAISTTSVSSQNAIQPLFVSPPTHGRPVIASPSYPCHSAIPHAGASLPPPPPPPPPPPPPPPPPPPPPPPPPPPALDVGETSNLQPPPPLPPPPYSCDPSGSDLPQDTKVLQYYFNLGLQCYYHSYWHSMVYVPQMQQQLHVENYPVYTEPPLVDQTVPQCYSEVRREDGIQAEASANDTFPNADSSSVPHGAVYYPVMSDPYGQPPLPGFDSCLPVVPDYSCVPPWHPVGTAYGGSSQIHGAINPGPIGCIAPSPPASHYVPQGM
Method in brief: (§1)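 Values give the average log2 ratio of fragment to vehicle, assessed by unpaired t-test on global-median-normalised Spectronaut label-free quantities. Proteins needed ≥2 unique peptides. HEK293T lysate (495 µg per sample) was treated in triplicate with fragment at 200 µM or vehicle for 3 h and then with Biotin-Ahx-Ub-VS at 0.5 µM final for 1 h. Labelled DUBs were NeutrAvidin-enriched, digested and run by diaPASEF LC-MS/MS.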

ATXN3 = ATXN3 (UniProt P54252)
ATXN3, sequence (P54252 whole entry): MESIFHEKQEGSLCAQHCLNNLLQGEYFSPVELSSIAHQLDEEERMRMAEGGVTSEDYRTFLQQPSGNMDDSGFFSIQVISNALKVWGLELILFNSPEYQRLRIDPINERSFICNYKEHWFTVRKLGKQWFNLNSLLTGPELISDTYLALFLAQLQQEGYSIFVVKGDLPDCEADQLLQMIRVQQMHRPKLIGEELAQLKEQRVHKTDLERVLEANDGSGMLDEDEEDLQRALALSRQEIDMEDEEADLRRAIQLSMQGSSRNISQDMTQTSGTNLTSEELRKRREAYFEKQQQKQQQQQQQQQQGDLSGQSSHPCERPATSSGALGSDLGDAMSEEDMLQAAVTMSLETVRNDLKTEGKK
Method in brief: as §1

BAP1 = biological target: T2, BAP1 (UniProt Q92560)
T2 sequence (whole entry): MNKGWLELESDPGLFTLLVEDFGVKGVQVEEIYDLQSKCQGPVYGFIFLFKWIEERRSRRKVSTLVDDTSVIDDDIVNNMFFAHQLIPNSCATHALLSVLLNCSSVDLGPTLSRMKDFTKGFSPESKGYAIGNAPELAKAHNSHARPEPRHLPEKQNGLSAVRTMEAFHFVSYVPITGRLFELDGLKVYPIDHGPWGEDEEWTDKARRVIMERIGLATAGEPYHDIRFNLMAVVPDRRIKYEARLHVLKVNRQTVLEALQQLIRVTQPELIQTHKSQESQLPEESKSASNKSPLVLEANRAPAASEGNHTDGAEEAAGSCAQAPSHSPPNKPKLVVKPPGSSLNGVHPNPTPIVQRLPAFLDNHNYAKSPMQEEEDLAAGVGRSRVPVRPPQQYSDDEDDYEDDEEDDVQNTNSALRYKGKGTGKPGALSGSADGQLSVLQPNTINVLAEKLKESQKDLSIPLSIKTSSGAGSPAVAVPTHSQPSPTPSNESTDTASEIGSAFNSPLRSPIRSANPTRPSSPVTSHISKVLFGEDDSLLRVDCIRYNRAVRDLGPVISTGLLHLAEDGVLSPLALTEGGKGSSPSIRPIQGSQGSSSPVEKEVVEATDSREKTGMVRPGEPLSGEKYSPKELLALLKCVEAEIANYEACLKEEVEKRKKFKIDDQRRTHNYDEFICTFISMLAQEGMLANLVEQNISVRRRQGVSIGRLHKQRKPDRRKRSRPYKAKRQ
Method in brief: as §1

EIF3F = EIF3F (UniProt O00303)
EIF3F, sequence (O00303 whole entry): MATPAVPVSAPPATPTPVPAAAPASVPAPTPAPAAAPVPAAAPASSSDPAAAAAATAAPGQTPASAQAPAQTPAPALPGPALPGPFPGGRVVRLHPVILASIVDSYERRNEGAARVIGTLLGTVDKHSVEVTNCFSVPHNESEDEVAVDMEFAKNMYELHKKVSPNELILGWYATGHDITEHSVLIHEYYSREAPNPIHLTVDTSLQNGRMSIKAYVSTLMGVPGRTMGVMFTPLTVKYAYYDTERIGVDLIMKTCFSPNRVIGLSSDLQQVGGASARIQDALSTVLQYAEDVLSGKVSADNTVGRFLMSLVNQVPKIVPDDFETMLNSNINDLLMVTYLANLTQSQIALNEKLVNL
Method in brief: as §1

EIF3H = EIF3H (UniProt O15372)
EIF3H, sequence (O15372 whole entry): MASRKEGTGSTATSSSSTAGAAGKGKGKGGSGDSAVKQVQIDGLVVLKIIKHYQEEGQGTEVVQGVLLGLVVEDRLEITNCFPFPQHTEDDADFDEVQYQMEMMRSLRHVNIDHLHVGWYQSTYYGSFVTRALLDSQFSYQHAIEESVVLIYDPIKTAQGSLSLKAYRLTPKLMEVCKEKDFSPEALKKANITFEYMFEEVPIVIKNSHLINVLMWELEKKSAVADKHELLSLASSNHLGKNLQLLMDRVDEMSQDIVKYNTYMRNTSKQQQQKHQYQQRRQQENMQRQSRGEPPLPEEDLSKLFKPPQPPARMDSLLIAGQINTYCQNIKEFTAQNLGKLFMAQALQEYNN
Method in brief: as §1

FAM105A = biological target: T3, FAM105A (UniProt Q9NUU6)
T3 sequence (whole entry): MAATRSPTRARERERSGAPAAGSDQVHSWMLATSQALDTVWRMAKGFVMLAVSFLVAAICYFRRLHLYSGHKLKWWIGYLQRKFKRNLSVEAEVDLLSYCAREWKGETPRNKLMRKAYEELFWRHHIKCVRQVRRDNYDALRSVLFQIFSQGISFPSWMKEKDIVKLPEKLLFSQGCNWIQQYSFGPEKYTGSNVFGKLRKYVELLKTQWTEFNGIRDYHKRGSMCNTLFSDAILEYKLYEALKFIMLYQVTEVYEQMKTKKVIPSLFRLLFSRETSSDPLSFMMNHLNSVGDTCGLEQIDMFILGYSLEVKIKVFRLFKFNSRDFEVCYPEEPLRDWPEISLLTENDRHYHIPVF
Method in brief: as §1

OTUB1 = OTUB1 (UniProt Q96FW1)
OTUB1, sequence (Q96FW1 whole entry): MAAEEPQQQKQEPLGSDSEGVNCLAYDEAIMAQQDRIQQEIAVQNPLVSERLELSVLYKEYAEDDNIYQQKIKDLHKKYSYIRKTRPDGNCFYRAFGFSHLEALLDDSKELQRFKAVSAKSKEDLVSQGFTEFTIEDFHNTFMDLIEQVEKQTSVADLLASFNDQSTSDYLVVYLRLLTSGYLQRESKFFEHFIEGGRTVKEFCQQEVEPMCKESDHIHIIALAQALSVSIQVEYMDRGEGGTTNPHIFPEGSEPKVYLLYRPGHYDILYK
Method in brief: as §1

OTUD4 = biological target: T4, OTUD4 (UniProt Q01804)
T4 sequence (whole entry): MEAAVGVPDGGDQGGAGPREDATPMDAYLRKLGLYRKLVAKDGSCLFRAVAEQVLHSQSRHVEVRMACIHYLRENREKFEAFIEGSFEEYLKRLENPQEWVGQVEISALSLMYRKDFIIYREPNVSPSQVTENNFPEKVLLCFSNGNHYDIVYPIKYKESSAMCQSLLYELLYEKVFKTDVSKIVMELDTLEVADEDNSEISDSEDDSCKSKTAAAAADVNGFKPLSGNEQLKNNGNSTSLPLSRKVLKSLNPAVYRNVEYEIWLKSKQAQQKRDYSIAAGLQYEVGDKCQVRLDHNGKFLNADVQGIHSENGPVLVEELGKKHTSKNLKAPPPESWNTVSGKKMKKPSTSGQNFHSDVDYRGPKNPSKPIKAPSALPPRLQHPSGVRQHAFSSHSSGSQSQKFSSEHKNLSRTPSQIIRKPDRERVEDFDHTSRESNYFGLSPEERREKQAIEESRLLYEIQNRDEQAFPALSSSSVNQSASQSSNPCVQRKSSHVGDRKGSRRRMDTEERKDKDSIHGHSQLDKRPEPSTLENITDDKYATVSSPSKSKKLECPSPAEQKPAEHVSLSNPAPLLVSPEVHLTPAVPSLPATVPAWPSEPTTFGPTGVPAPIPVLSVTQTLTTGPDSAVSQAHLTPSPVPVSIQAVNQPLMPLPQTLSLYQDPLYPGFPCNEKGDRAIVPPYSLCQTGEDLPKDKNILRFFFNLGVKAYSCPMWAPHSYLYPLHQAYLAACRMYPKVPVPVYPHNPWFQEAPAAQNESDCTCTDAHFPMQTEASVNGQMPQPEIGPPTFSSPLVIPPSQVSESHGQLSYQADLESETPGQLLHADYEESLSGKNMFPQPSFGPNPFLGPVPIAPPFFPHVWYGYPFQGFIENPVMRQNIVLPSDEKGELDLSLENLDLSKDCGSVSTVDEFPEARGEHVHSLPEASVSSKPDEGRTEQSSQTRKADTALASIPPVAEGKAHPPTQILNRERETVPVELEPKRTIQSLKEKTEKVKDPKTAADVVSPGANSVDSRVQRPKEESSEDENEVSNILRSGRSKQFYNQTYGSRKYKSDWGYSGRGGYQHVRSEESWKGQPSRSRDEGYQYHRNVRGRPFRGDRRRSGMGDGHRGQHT
Method in brief: as §1

OTUD5 = biological target: T5, OTUD5 (UniProt Q96G74)
T5 sequence (whole entry): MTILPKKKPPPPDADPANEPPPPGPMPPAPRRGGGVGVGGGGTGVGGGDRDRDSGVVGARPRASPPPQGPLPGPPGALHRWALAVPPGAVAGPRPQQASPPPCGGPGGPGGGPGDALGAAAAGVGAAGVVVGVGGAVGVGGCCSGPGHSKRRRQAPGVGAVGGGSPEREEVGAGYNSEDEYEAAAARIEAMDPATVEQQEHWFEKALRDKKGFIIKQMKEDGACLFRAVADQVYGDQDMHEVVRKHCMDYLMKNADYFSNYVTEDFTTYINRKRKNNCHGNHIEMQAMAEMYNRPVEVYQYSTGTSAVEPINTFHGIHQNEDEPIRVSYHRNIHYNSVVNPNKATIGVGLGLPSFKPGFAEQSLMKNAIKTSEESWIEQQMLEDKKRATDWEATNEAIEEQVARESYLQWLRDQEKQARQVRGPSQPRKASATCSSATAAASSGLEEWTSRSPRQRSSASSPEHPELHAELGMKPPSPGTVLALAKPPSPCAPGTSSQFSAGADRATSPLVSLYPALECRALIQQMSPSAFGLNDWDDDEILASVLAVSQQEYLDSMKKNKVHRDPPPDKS
Method in brief: as §1

Measured: log2 ratio of Biotin-Ahx-Ub-VS probe labelling

Cc1cccc(NC(=O)CCl)c1C
inactive: ALG13 0.138 | ATXN3 -0.243 | EIF3F -0.272 | EIF3H 0.00998 | FAM105A 0.19 | OTUB1 0.0184 | OTUD4 -0.0599 | OTUD5 -0.394
active: BAP1 -3.21
